Experimental data from PubChem BioAssay (NCATS).
Inconclusive results are not listed. Calls of active or inactive are those of the source. Calls come from the whole dose curve; as a rule, active = well fitted inhibition curve with a large enough effect; inconclusive = small, poorly fitted or top-dose-only effect; inactive = flat fitted curve, though single readings scatter.

Assays:
[1] = system: HEK293; assay: Cytotoxic Profiling of Annotated Libraries Using Quantitative High-Throughput Screening (AID 1296008); conditions: Five cell lines viability, CellTiter-Glo ATP luminescence, 48-72 h; max response: hits give low values; for max response: % is set by controls: 0 for no effect and ±100 for the full control effect
In short: (§1)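 Cells exposed to compounds for 48 or 72 hr at 37 degrees Celsius. Viability read as ATP-coupled luminescence with CellTiter-Glo after 10 min at room temperature.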

[2] = system: HaCat; assay: as above; conditions: Five cell lines viability, CellTiter-Glo ATP luminescence, 48-72 h; max response: hits give low values
In short: as §1

[3] = system: KB-3-1; assay: as above; conditions: Five cell lines viability, CellTiter-Glo ATP luminescence, 48-72 h; max response: hits give low values
In short: as §1

[4] = system: NIH3T3; assay: as above; conditions: Five cell lines viability, CellTiter-Glo ATP luminescence, 48-72 h; max response: hits give low values
In short: as §1

[5] = system: HEK293T; assay: qHTS assay to identify novel small-molecules to repurpose for Merkel cell carcinoma treatment (AID 1296009); conditions: MCC and control cell lines, CellTiter-Glo viability, 72 h; series mostly up to 44.8 µM
In short: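 Dose-response viability screen; 72 hr exposure at 37 degree celsius; CellTiter-Glo added, 10 min room temperature, luminescence read; RLUs scaled between no-cell and DMSO wells.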
Note: nearly all actives have a fitted effect of over 60% in size.

COCC(=O)N1CCc2cc(-c3csc(NC(=O)c4cc(OC)cc(OC)c4)n3)ccc21
inactive: outcome [1] | max response [2] -4% | outcome [3] | outcome [4] | Potency [5]

C=C1C(=O)O[C@H]2[C@H]1[C@@H](OC(=O)C(C)CO)C[C@@]1(C)[C@H](O)CCC(=O)[C@H]21 (stereo not given in full)
inactive: outcome [1] | max response [2] -8.77% | outcome [3] | max response [4] -0.0339% | Potency [5]

COC(=O)[C@@H]1C2CC3c4[nH]c5ccccc5c4CCN3CC2CC[C@@H]1O (stereo not given in full)
inactive: outcome [1] | max response [2] -0.215% | max response [3] 6.91% | outcome [4] | Potency [5]

NC(=O)c1ccc(OCC2NC(=O)C3CCCN3C2=O)cc1 (stereo not given)
inactive: outcome [1] | max response [2] -3.74% | max response [3] 6.37% | outcome [4] | Potency [5]

C[C@]12CCC(=O)C=C1[C@@H](O)C[C@@H]1[C@@H]2[C@@H](O)C[C@@]2(C)[C@H]1CC[C@]2(O)C(=O)CO
inactive: outcome [1] | max response [2] 1.59% | max response [3] 8.45% | outcome [4] | Potency [5]

CCC[C@@H]1C[C@@H](C(=O)N[C@H](C(C)Cl)[C@H]2O[C@H](SC)[C@H](O)[C@@H](O)[C@H]2O)N(C)C1 (stereo not given in full)
inactive: outcome [1] | max response [2] 1.16% | max response [3] 7.07% | max response [4] 3.25% | Potency [5]

C=C1C2=CC(O)C(C)C1(C)CC/C(C)=C/CCC1(C)OC1C2=O (stereo not given)
inactive: outcome [1] | max response [2] 1.13% | outcome [3] | outcome [4] | Potency [5]

CC1(C)O[C@]23C[C@H]1C[C@H](OC(=O)c1ccoc1)[C@]2(C)[C@@H](OC(=O)c1ccoc1)CCC3(C)O (stereo not given in full)
inactive: outcome [1] | max response [2] 2.39% | max response [3] 7.96% | max response [4] -0.102% | Potency [5]

Nc1nonc1C(=Nc1ccc(F)c(Cl)c1)NO
inactive: outcome [1] | max response [2] -3.71% | outcome [3] | outcome [4] | Potency [5]

CC(/C=C/C1(O)C2(C)COC1(C)CC(=O)C2)O[C@@H]1O[C@H](CO)[C@@H](O)[C@H](O)[C@H]1O (stereo not given in full)
inactive: outcome [1] | max response [2] 3.45% | outcome [3] | max response [4] 3.43% | Potency [5]

CCNC(=O)[C@H]1O[C@H](n2cnc3c(NCC(c4ccccc4)c4ccccc4)nc(C(=O)NCCNC(=O)NC4CCN(c5ccccn5)CC4)nc32)[C@H](O)[C@@H]1O
inactive: outcome [1] | max response [2] -11.9% | max response [3] 2.94% | max response [4] 1.64% | Potency [5]

CC1OC(OC2C(CO)OC(OCC3OC(OC(=O)C45CCC(C)(C)CC4C4=CCC6C7(C)CCC(OC8OC(C(=O)O)C(O)C(OC9OC(CO)C(O)C(O)C9O)C8O)C(C)(C)C7CCC6(C)C4(C)CC5)C(O)C(O)C3O)C(O)C2O)C(O)C(O)C1O (stereo not given)
inactive: outcome [1] | max response [2] -1.82% | outcome [3] | max response [4] 3.49% | outcome [5] inactive [at 9.27 µM]

COc1cc(C(=O)OC[C@H]2O[C@H](O[C@@]3(CO)O[C@@H](CO)[C@H](O)[C@H]3O)[C@H](O)[C@@H](O)[C@@H]2O)ccc1O
inactive: outcome [1] | max response [2] 2.76% | max response [3] 4.87% | max response [4] 0.778% | Potency [5]

CC1=C(C)C(=O)OC(C(C)(O)C2CCC3C4CC=C5CC(OC6OC(COC7OC(CO)C(O)C(O)C7O)C(O)C(O)C6O)CC(O)C5(C)C4CCC32C)C1 (stereo not given)
inactive: outcome [1] | max response [2] -5.11% | max response [3] 2.61% | max response [4] -0.0747% | Potency [5]

CC(C)=CCC[C@](C)(O[C@@H]1O[C@H](CO[C@@H]2OC[C@@H](O)[C@H](O)[C@H]2O)[C@@H](O)[C@H](O)[C@H]1O)[C@H]1CC[C@]2(C)[C@@H]1[C@H](O)C[C@@H]1[C@@]3(C)CC[C@H](O[C@@H]4O[C@H](CO)[C@@H](O)[C@H](O)[C@H]4O[C@@H]4O[C@H](CO)[C@@H](O)[C@H](O)[C@H]4O)C(C)(C)[C@@H]3CC[C@]12C
inactive: outcome [1] | max response [2] -10.6% | outcome [3] | outcome [4] | Potency [5]

COc1cc(/C=C/C(=O)OC2CC3CCC2(C)C3(C)C)ccc1O (stereo not given)
inactive: outcome [1] | max response [2] -0.121% | max response [3] 9.6% | outcome [4] | Potency [5]

O=C(NCc1ccc(OC(F)(F)F)cc1)C1c2ccccc2C(=O)N1C1CCOCC1 (stereo not given)
inactive: outcome [1] | max response [2] -6.26% | outcome [3] | outcome [4] | Potency [5]

CCC(=O)N[C@@H]1Cc2ccccc2[C@H](c2ccccc2)C1
inactive: outcome [1] | max response [2] 0.895% | outcome [3] | outcome [4] | Potency [5]

CC(=O)NC(C(=O)OC1CCC(C)(C)C2CC=C3C(=O)OCC3(O)C12C)C(C)C (stereo not given)
inactive: outcome [1] | max response [2] -11.8% | outcome [3] | max response [4] -6.26% | Potency [5]

COC1=Cc2c(nc3n(c2=O)C(C)C(=O)NC3(O)C(C)C)OC=C1 (stereo not given)
inactive: outcome [1] | max response [2] 4.53% | max response [3] 6.94% | max response [4] 2.45% | Potency [5]

C=CC(C)(C)C1(CC2NC(=O)C3CCCN3C2=O)C(=O)Nc2cc3c(cc21)C=CC(C)(C)O3 (stereo not given)
inactive: outcome [1] | max response [2] -0.592% | max response [3] 2.09% | outcome [4] | Potency [5]

CC1CCCC2OC2C(=O)c2c(O)cc(O)cc2CC(=O)O1 (stereo not given)
inactive: outcome [1] | max response [2] -2.51% | max response [3] 3.41% | outcome [4] | Potency [5]
